Compound activity as filed in PubChem.
Only a selection was taken, and hits are over-represented in it overall.
mHTT CaM bind: mutant huntingtin-calmodulin interaction inhibitors – biochemical, AlphaScreen, primary screen | inhibition, % at 15 µM | P42858 | AlphaScreen His-mHTT/GST-CaM binding, luminescence | hit rate 3.6% among 190,000 | AID 1671202, 2021;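 note: 0% = both proteins with DMSO and 100% = one protein alone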
Pf apPOL block: Pf-apPOL inhibitors, biochemical, fluorescence. Plasmodium falciparum apicoplast DNA polymerase (apPOL). Recombinant Pf-apPOL, molecular beacon fluorescence, 1.5 h. inhibition, % at 10 µM. hit rate 0.25% among 210,000
Starred values were filed as active, the others as inactive; i = inactive; · = no result given; + = active, no number; ! = a repeat was not active. Cut-off read from the data, not from the text of the source: active = inhibition above about 50%; inactive = the rest.

SMILES	mHTT CaM bind	Pf apPOL block
CCSc1nnc(NC(=O)C2CC2)s1	1.7	3.2
COc1ccccc1C=C1Oc2c(ccc(O)c2CN(C)C)C1=O	5.7	-4.8
Cn1c(C(=O)N2CCN(c3ccccc3)CC2)cc2c1CCN(Cc1cccc(F)c1)C2	65.6*	-7.1
Cc1ccc(C)c(S(=O)(=O)N2CCN(C)CC2)c1	-2.8	1.4
Cc1nc2ccccc2c2c1C(=O)N(C1CCCCC1)C2=O	7.0	3.6
CC(C)Sc1nnc2c3cc(Br)ccc3n(C)c2n1	-7.0	-3.5
O=C1NC(=Nc2ccc(F)cc2)S/C1=C/c1cccs1	12.0	1.0
Cc1ccc(Cl)cc1NC(=O)N1CC2CCCN2c2ccccc21 (centres undefined)	32.3	-2.9
COc1ccc(OC)c(N2C(=O)CCC2(C)C(=O)NC2CCCC2)c1 (centres undefined)	9.2	-3.2
CCC(CC)C(=O)Nc1nc2c(s1)CN(S(=O)(=O)c1ccc(OC)cc1)CC2	17.2	-5.1
Clc1cccc(CN2CCc3nc(Nc4ccc5c(c4)OCCO5)ncc3C2)c1	32.2	1.9
Cc1ccc2c(c1)N(c1ccc(Br)c(C)c1)C=C(C#N)S2(=O)=O	-4.3	-0.4
O=C1C2=C(Nc3[nH]c(=O)[nH]c(=O)c3C2c2ccc(Cl)cc2)c2ccccc21 (centres undefined)	67.0*!	-3.6
Cc1ccc(S(=O)(=O)N=C2C=C(C(C)C)C(=O)C(C(C)C)=C2)cc1	-4.0	0.7
CCOc1ccc2nc(C)cc(Nc3cc(Cl)ccc3OC)c2c1	27.0	-3.9
Oc1ccc(/C=N/Nc2nccnc2Cl)c(O)c1	+	·
OC[C@@H]1[C@@H](c2ccc(F)cc2)C(c2cccc(Cl)c2)=NN1c1ccccc1	71.7*	-0.1
O=C1N=c2ccc(Br)cc2=C1c1sc(Nc2cccnc2)nc1O	3.4	0.4
Cn1c2ccccc2c2c(C(=O)Nc3ccc(F)cc3F)cn(C3CCCC3)c(=O)c21	10.0	13.9
COc1ccc(CNC(=O)[C@@H]2CC=C[C@@H]3CCN(Cc4ccc(OC)c(OC)c4)C(=O)[C@@H]32)cc1	5.7	-4.8
COc1ccccc1CC(=O)NCCc1ccccc1	62.6*	-2.0
COc1ccc(Cl)cc1NC(=O)c1c(NCc2ccncc2)sc2c1CCC(C)C2 (centres undefined)	73.0*	-15.0
Fc1ccc(CN2CCc3nc(Nc4ccc5c(c4)OCCO5)ncc3C2)cc1F	52.9*	-3.3
O=C(c1cc2nc(-c3ccc(Br)cc3)cc(C(F)(F)F)n2n1)N1CCCC1	4.0	-1.4
O=C(O)c1cc(=O)[nH]c2ccc(Br)cc12	-1.3	-9.2
SMILES	mHTT CaM bind	Pf apPOL block
COc1ccc(C=C2SC(=S)N(C(C(=O)O)C(C)C)C2=O)cc1 (centres undefined)	3.1	-54.6
CC1CCN(C(=O)C2c3ccccc3CCN2CC(=O)NCc2ccc(F)cc2)CC1 (centres undefined)	36.6	-2.4
COc1cc(Br)c(CNCc2ccc3c(c2)OCO3)cc1OC	-3.1	-2.1
O=C(NCCC1=CCCCC1)c1ccncc1	-3.3	1.9
COC(=O)c1ccc(=O)oc1	-7.6	·
COc1cc(C2C(C#N)=C(N)Oc3c2oc(CO)cc3=O)c([N+](=O)[O-])cc1OC (centres undefined)	22.0	4.2
CC(NC(=O)C1CCC(N2C(=O)C3CC=CCC3C2=O)CC1)c1ccccc1 (centres undefined)	-1.8	-8.5
O=C(NCC(c1cccnc1)N1CCN(c2ccccc2F)CC1)c1ccc2c(c1)OCO2 (centres undefined)	5.6	-2.5
Cc1ccc2nc(Cc3ccccc3)c(NC(=O)C3CCCCC3)n2c1	53.9*	29.4
CCN(CC)C(=O)CSc1ccc(S(=O)(=O)C(F)(F)F)cc1[N+](=O)[O-]	-3.4	-9.5
Cc1nc(N2CCCC2)c2cnn(-c3ccc(F)cc3)c2n1	1.2	3.4
Cc1cc(C)cc(N=C2NC(=O)/C(=C/c3ccco3)S2)c1	79.0*	2.5
CC1CC(=O)N(c2ccc(N3CC4(C)CC3CC(C)(C)C4)c([N+](=O)[O-])c2)C1=O (centres undefined)	37.0	-18.1
N#CC1=CN(c2ccc(F)c(Cl)c2)c2cc(F)ccc2S1(=O)=O	-1.1	-3.6
Cc1scc2nc(C(=O)NCc3ccc(F)cc3)nc(N(C)C)c12	87.2*	-15.9
Cc1ccc(S(=O)(=O)Nc2ccc(Nc3ccc(-n4cccn4)nn3)cc2)c(C)c1	100.0*	-1.5
COc1ccc2c(c1)C(c1ccc3c(c1)OCO3)CC(=O)O2 (centres undefined)	32.6	-1.4
O=C(NCCN1CCCCCC1)C1CCN(c2cncnc2N2CCOCC2)CC1	15.9	-4.6
COc1ccc(OC)c(NC(=O)c2c(NC(=O)CNCc3ccco3)sc3c2CCC3)c1	3.4	-0.6
CC1(C)CC(NC(=O)C(=O)NC2CC(C)(C)NC(C)(C)C2)CC(C)(C)N1	-5.6	·
N#Cc1c(-n2cccc2/C=N/O)sc2c1CCCC2	i	2.2
NC(=S)NN=Cc1ccccc1O	84.6*	39.3
Cc1ccc(N2CCC(NC(=O)C3CCCC3)C2=O)cc1 (centres undefined)	-6.3	-4.0
O=C(Nc1nc(C(=O)NCCC2=CCCCC2)co1)c1ccsc1	0.3	-8.9
COc1ccccc1N1CCN(CCOc2ccc(Cl)cc2)CC1	6.8	-2.0
SMILES	mHTT CaM bind	Pf apPOL block
c1coc(C2=Nc3ccccc3SC(c3ccc4c(c3)OCO4)C2)c1 (centres undefined)	51.0*	-4.2
N=c1c(C(=O)NC2CCCC2)cc2c(=O)n3ccccc3nc2n1CCc1ccccc1	2.0	-1.4
CCC(=O)Nc1c(-c2cccc(OC)c2)n[nH]c1CC	91.4*	69.6*
COc1ccc(OC)c(C2C=C(c3ccc(Cl)cc3)Nc3nnnn32)c1 (centres undefined)	17.0	-0.5
CC1(C(=O)NCc2ccc(F)cc2)CCCN(S(=O)(=O)c2ccc(F)c(Cl)c2)C1 (centres undefined)	94.7*	0.3
COc1cccc(NC(=O)C2(C)Oc3cccnc3N(C(C)C)C2=O)c1 (centres undefined)	-3.7	-6.5
CCN(CCCNC(=O)c1cn(C2CCCC2)c(=O)c2c1c1ccccc1n2C)c1ccccc1	21.0	0.3
CC(=O)Nc1nonc1NC(=O)CSc1n[nH]c(N)n1	-7.2	·
COc1cc(CN2COc3ccc4c(c3C2)OC(=Cc2ccco2)C4=O)cc(OC)c1OC	50.9*	-19.0
CCOc1ccc(N2C(=O)CC(N3CCN(c4ccc(F)cc4)CC3)C2=O)cc1 (centres undefined)	-6.4	-3.2
CCc1ccc(NC(=O)N2CC3CCCN3c3ccccc32)cc1 (centres undefined)	91.1*	0.0
Cc1ccc(C(=O)N2CCCC2c2ccccc2C)cc1 (centres undefined)	-9.3	0.0
Cc1ccc(CNC(=O)c2ccc3c(c2)Sc2ncccc2C(=O)N3C)cc1	-4.9	-4.6
